# According to the supplement of paper PMC11732987, “Enantioselective OTUD7B fragment discovery through chemoproteomics screening and high-throughput optimisation” (Communications Chemistry, 2025):
# A number with no mark means an inactive call.
# How the values were obtained:
# Assay in all cases: log2 ratio of Biotin-Ahx-Ub-VS probe labelling (fragment/DMSO); higher = less target engagement (more negative = stronger competition), active = hit call of the paper (q ≤ 0.05, log2 ratio ≤ -1)
# Conditions in all cases: compound concentration: 200 uM; treatment time: 3 h
# USP19 = molecular target: T1, USP19 (UniProt O94966)
# T1 sequence (whole entry): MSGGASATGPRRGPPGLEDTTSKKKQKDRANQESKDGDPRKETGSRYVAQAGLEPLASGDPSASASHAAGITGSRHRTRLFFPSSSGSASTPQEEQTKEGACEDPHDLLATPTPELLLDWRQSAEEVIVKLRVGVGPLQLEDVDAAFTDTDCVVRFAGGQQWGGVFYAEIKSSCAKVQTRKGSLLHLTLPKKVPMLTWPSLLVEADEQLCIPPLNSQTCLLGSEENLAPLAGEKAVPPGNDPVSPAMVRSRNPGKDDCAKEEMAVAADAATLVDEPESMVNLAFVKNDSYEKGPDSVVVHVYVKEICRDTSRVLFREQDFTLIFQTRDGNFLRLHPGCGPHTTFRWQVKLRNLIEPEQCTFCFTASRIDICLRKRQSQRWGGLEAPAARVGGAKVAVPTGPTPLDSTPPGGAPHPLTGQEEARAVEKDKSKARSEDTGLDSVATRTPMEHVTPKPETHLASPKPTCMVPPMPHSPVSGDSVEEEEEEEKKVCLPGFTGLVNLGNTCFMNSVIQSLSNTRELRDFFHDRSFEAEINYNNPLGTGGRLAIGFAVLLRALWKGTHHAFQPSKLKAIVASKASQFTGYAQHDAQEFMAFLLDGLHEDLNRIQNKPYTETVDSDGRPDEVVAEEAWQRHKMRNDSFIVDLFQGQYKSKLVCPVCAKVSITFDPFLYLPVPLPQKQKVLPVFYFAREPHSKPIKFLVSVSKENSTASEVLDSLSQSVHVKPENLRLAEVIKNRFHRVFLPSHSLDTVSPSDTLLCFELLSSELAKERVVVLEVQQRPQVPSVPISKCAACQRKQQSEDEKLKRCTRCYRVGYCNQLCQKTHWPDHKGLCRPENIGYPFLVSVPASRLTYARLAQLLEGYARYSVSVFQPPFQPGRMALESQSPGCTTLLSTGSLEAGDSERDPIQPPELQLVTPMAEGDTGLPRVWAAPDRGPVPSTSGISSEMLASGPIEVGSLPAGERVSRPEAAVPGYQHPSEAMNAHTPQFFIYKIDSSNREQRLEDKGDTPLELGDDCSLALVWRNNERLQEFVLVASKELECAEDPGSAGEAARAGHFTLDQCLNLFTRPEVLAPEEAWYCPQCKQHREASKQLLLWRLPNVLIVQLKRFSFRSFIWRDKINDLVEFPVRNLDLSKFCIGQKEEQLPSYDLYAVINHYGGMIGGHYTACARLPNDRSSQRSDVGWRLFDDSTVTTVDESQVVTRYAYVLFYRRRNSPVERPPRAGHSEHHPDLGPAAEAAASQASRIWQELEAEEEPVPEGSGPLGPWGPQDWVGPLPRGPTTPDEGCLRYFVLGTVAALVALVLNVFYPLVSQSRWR
# Summary of the method: (§1)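 Global-median-normalised Spectronaut label-free quantities were compared by unpaired t-test, and values are average log2 ratios of fragment over vehicle. Only proteins with ≥2 unique peptides were used. HEK293T lysate (495 µg per sample) was treated in triplicate with fragment at 200 µM or vehicle for 3 h and then with Biotin-Ahx-Ub-VS at 0.5 µM final for 1 h. Labelled DUBs were then NeutrAvidin-enriched, digested with LysC and trypsin, and run by diaPASEF LC-MS/MS.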
# USP22 = molecular target: T2, USP22 (UniProt Q9UPT9)
# T2 sequence (whole entry): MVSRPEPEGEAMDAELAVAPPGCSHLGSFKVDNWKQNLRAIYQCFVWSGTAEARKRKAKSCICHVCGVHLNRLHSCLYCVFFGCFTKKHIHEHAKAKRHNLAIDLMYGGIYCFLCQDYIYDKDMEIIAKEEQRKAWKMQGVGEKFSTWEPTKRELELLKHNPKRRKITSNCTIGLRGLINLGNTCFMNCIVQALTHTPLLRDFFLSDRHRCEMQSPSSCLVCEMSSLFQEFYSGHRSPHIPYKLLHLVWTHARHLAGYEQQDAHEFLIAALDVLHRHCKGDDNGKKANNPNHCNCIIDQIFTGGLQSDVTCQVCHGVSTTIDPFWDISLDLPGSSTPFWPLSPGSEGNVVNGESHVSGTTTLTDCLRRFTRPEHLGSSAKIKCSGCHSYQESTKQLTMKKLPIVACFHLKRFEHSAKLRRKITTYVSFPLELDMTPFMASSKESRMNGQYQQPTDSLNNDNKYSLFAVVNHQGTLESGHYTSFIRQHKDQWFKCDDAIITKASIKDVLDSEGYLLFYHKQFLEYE
# Summary of the method: as §1
# USP24 = USP24 (UniProt Q9UPU5)
# Sequence of USP24 (Q9UPU5 whole entry): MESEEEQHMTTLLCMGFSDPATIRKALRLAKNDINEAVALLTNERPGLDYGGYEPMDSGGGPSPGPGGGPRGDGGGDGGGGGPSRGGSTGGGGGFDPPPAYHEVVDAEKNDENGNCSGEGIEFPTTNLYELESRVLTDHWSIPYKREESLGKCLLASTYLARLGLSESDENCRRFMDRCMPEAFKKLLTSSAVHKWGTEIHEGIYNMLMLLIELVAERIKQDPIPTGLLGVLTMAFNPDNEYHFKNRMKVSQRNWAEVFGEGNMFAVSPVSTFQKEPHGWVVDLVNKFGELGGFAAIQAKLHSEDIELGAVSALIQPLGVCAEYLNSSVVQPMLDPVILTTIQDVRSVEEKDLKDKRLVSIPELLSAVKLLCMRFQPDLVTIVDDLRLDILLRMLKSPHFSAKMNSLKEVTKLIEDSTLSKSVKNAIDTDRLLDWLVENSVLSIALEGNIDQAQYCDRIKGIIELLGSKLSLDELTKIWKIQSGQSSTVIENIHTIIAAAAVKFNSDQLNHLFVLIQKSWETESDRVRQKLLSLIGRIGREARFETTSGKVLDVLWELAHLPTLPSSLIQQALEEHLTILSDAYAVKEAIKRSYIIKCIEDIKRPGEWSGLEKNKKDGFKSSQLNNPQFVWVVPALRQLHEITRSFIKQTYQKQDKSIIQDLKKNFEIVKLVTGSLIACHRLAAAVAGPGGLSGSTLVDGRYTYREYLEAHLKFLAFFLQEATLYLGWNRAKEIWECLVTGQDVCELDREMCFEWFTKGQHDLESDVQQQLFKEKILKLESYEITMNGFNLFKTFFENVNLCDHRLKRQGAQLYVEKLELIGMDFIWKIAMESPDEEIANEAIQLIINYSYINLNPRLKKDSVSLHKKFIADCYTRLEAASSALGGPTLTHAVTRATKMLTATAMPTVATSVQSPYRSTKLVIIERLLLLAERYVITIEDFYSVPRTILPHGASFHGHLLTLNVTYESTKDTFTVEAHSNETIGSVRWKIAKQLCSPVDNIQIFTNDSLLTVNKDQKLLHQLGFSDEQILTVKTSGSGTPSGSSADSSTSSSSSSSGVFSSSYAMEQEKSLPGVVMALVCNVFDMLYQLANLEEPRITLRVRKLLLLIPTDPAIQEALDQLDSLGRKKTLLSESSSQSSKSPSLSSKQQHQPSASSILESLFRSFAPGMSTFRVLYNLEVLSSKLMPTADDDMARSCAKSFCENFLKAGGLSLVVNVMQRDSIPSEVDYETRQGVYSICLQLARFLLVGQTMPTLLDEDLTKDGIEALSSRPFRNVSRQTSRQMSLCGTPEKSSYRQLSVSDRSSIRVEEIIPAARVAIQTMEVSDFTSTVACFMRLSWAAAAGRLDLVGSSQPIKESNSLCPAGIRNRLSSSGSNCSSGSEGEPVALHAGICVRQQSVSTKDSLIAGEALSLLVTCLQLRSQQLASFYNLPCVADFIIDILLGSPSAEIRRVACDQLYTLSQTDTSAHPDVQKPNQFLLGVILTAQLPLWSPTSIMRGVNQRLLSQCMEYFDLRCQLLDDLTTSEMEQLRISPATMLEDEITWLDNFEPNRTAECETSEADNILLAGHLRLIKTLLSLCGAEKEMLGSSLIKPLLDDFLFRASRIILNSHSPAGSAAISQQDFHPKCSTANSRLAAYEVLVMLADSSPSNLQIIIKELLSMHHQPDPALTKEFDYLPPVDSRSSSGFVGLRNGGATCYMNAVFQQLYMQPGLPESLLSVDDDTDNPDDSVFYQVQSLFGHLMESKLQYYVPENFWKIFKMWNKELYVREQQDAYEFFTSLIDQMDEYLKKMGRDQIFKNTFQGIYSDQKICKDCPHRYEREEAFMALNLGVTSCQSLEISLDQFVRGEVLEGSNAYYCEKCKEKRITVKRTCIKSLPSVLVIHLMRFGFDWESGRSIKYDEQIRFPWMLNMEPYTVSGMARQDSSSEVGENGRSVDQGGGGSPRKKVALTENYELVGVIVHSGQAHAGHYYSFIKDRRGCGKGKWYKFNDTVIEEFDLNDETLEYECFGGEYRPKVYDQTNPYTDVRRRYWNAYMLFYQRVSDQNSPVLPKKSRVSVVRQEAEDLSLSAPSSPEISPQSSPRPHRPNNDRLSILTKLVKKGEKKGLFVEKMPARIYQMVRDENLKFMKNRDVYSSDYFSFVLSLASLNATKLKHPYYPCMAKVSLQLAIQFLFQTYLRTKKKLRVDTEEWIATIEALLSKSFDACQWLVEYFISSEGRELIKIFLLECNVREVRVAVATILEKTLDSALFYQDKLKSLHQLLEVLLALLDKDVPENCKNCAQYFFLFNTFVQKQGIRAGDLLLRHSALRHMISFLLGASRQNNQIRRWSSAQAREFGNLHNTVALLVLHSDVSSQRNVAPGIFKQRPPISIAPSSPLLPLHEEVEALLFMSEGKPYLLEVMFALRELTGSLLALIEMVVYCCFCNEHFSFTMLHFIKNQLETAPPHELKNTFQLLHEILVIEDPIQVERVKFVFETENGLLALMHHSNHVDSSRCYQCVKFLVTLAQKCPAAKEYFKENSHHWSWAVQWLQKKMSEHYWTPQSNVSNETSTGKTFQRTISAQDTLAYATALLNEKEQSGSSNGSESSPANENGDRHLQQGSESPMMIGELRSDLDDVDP
# Summary of the method: as §1
# USP25 = molecular target: T3, USP25 (UniProt Q9UHP3)
# T3 sequence (whole entry): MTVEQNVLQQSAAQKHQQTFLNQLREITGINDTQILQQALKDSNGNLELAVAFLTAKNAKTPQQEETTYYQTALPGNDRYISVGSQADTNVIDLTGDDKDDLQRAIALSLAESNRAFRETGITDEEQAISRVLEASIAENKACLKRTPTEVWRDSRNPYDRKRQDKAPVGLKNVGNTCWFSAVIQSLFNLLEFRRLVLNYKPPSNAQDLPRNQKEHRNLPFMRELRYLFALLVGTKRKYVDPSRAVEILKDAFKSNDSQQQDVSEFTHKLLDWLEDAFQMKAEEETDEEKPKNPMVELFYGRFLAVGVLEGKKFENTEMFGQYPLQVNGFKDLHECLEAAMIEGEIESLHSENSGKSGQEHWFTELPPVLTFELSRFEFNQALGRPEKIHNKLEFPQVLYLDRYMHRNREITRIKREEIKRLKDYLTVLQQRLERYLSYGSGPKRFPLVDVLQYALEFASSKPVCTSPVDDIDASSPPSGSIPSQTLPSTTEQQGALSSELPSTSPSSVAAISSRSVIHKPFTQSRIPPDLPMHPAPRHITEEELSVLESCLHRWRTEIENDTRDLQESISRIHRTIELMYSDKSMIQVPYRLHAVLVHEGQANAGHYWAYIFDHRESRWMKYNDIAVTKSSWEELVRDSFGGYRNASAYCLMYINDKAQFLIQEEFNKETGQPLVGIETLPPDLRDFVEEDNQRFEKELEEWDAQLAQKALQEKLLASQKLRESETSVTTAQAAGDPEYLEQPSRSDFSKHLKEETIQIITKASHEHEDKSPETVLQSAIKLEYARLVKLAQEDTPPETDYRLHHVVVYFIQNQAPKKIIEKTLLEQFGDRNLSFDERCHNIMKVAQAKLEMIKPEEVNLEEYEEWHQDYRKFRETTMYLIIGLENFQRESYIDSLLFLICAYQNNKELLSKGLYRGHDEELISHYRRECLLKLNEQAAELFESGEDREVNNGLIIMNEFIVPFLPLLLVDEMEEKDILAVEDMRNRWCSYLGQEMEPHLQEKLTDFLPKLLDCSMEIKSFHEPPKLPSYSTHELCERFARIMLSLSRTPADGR
# Summary of the method: as §1
# USP28 = molecular target: T4, USP28 (UniProt Q96RU2)
# T4 sequence (whole entry): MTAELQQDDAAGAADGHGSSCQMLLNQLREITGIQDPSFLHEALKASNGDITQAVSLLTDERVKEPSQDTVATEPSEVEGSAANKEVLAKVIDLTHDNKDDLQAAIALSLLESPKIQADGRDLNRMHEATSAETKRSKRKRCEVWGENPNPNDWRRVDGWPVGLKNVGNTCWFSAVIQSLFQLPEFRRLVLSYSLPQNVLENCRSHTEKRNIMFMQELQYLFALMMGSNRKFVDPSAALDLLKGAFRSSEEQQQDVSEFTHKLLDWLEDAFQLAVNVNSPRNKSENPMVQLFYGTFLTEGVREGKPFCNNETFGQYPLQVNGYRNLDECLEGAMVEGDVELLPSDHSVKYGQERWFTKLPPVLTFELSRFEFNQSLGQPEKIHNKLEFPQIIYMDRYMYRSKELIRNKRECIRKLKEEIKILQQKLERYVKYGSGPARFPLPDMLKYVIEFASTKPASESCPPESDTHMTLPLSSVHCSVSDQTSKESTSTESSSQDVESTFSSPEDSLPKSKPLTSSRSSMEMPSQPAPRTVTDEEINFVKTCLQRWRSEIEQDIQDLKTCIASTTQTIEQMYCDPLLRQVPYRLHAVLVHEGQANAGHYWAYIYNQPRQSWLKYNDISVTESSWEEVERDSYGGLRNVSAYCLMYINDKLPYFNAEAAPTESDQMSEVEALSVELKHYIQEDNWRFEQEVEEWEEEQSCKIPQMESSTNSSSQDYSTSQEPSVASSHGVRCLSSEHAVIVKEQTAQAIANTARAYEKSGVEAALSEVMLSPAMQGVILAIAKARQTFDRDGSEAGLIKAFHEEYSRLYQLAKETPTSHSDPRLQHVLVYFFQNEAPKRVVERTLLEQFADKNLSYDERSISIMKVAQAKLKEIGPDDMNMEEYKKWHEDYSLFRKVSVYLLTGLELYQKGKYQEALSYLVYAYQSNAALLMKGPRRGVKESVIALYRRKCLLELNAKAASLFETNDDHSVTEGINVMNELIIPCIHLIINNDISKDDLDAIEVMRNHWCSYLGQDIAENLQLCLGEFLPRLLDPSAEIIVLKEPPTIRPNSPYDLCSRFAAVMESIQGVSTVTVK
# Summary of the method: as §1
smiles,measurement,setting,value
O=C(CCl)N1CCN(C(=O)N2CCCCC2)CC1,log2 ratio of Biotin-Ahx-Ub-VS probe labelling,USP19,-0.943
same,log2 ratio of Biotin-Ahx-Ub-VS probe labelling,USP22,-0.465
same,log2 ratio of Biotin-Ahx-Ub-VS probe labelling,USP24,-1.28 (active)
same,log2 ratio of Biotin-Ahx-Ub-VS probe labelling,USP25,-1.09 (active)
same,log2 ratio of Biotin-Ahx-Ub-VS probe labelling,USP28,-1.23 (active)
